Measured values taken from PubChem BioAssay (NCI).
This is part of a sample that, as a whole, favours compounds with a hit. Of some 83,000 tested, about 20% had one in any assay.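 The endpoint reported here, percent growth, reads 100 for growth as untreated, 0 for no net growth and -100 for all cells dead.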 Unmarked numbers belong to inactive results. Calls of active or inactive are those of the source. Rule for the calls: active = growth percent below 10; inactive = the rest.

Legend:
Experiment in all cases: NCI-60 one-dose screen, 48 h (100 = growth as untreated, 0 = no growth, -100 = all killed)
Conditions in all cases: 10 µM unless noted
DU-145 prostate = test system: DU-145 prostate
K-562 leukemia = test system: K-562 leukemia
MALME-3M melanoma = test system: MALME-3M melanoma
MDA-MB-231 breast = test system: MDA-MB-231 breast
RXF 393 renal = test system: RXF 393 renal
SF-268 CNS = test system: SF-268 CNS
SF-295 CNS = test system: SF-295 CNS
SF-539 CNS = test system: SF-539 CNS
UACC-257 melanoma = test system: UACC-257 melanoma
M14 melanoma = test system: M14 melanoma
HCT-15 colon = test system: HCT-15 colon
HT29 colon = test system: HT29 colon
SNB-75 CNS = test system: SNB-75 CNS
SNB-19 CNS = test system: SNB-19 CNS
U251 CNS = test system: U251 CNS
PC-3 prostate = test system: PC-3 prostate
SK-MEL-5 melanoma = test system: SK-MEL-5 melanoma
UACC-62 melanoma = test system: UACC-62 melanoma
LOX IMVI melanoma = test system: LOX IMVI melanoma

Row | SMILES | growth (DU-145 prostate) | growth (K-562 leukemia) | growth (MALME-3M melanoma) | growth (MDA-MB-231 breast) | growth (RXF 393 renal) | growth (SF-268 CNS) | growth (SF-295 CNS) | growth (SF-539 CNS) | growth (UACC-257 melanoma) | growth (M14 melanoma) | growth (HCT-15 colon) | growth (HT29 colon) | growth (SNB-75 CNS) | growth (SNB-19 CNS) | growth (U251 CNS) | growth (PC-3 prostate) | growth (SK-MEL-5 melanoma) | growth (UACC-62 melanoma) | growth (LOX IMVI melanoma)
1 | CNCc1cccc2c1OCCOCCOCCC(C)S(=O)(=O)c1ccc(cc1)-c1cnc(N)c(n1)C(=O)N2 (centres undefined) | 24.1% | 7.1% (active) | 75.3% | 57.4% | 16.4% | 54.2% | 98.8% | 25% | 50.6% | 52% | 17.8% | 15.1% | 10.5% | 53.8% | 19.2% | 32.3% | 78.8% | 60.6% | 48.8%
2 | Cc1cc(C)cc(NC(=O)Cn2nncc2CN2C(=O)CSC2=O)c1 | 109% | 101% | 100% | 97.5% | 113% | 101% | 103% | 94.7% | 97.3% | 106% | 99.4% | 108% | 95.1% | 100% | 102% | 100% | 103% | 94% | 91.3%
3 | CC(=O)c1ccc(Nc2nc(Cl)nc(Oc3c(Cl)cccc3Cl)n2)cc1 | 91.1% | 82.5% | 83.2% | 80% | 101% | 91.3% | 89.6% | 90.4% | 95.4% | 101% | 89.7% | 73.6% | 75% | 81.9% | 76.9% | 72.5% | 79.1% | 80.6% | 87.9%
4 | C[C@]12CCc3nc(Nc4ccc(O)cc4)sc3C1=CC[C@@H]1[C@@H]2CC[C@]2(C)/C(=N/NC(N)=S)CC[C@@H]12 | -62.4% (active) | -2.83% (active) | -60.5% (active) | -40.4% (active) | -67.6% (active) | -17% (active) | -8.62% (active) | 5.79% (active) | -9.35% (active) | -23.8% (active) | -48% (active) | -47.6% (active) | -2.86% (active) | -13.1% (active) | -70.3% (active) | -33.7% (active) | -61.2% (active) | -74.8% (active) | -52.5% (active)
5 | O=C1c2ccccc2C(=O)c2c1oc1ccc3ccccc3c21 | 85.7% | 101% | 27.8% | 60% | 88.2% | 76.7% | 93.7% | 78.3% | 77.7% | 57.1% | 65% | 106% | 93.3% | 90% | 81.1% | 72.3% | 17.3% | 84.2% | 41.9%
6 | COc1cc2nccc(Oc3ccc(NC(=O)C4(C(=O)Nc5ccc(F)cc5)CC4)cc3)c2cc1Oc1ccc(N)cn1 | 49.5% | 3.07% (active) | 43.1% | 42.7% | 11.5% | 36.8% | 0.157% (active) | 5.06% (active) | 34% | 39.8% | 27.9% | 9.65% (active) | -12.5% (active) | 54.5% | 33.6% | 24.5% | 39.2% | 5.29% (active) | 10.7%
7 | CCCOC(=O)C1c2cc3c(cc2CC(C)C1C(=O)OCCC)OCO3 (centres undefined) | 112% | 99.6% | 104% | 90% | 93.3% | 106% | 83% | 122% | 76.9% | 100% | 108% | 72% | 85.6% | 98.9% | 95.2% | 82.9% | 92.4% | 75.4% | 65.4%
8 | COc1c(C(=O)/C=C/c2ccc(C)o2)c(O)cc2occc12 | 87.1% | 22.5% | 76.7% | 89% | 62% | 80.1% | 82.4% | 80.6% | 86.1% | 55.5% | 35.9% | 65.2% | 59.8% | 76.5% | 75.4% | 72.2% | 86.6% | 58.6% | 71.2%
9 | FC(F)(F)c1ccc(/C=N/Nc2nnc3n2N=C(c2ccc(Cl)cc2)CS3)cc1 | 53.7% | 80.9% | 16.3% | 56.2% | 3.04% (active) | 36.8% | 47.6% | 54.8% | 46.9% | 74.4% | 79.9% | 70.1% | -24.9% (active) | 20.3% | 60.4% | 53.1% | 76.4% | 55.1% | 82.8%
10 | COc1ccc2[nH]c(C(=O)OCc3ccc4c(Br)cc(Br)c(O)c4n3)cc2c1 | -94.6% (active) | 1.4% (active) | -79.6% (active) | -73.6% (active) | -89.2% (active) | -70.8% (active) | 72.3% | -91.9% (active) | -72.8% (active) | -64.1% (active) | -62.1% (active) | -73.6% (active) | -75.5% (active) | 43.1% | -28.3% (active) | -64.9% (active) | -89.6% (active) | -79.5% (active) | -95.4% (active)
11 | Cc1cc(C)c2c(n1)sc1c(Nc3ccc(Cl)cc3Cl)ncnc12 | 20.3% | 42.9% | 53.4% | 58.7% | 28.8% | 17.9% | 14.3% | 4.9% (active) | 36.4% | -34.3% (active) | 46.2% | 38.9% | 39.7% | 32.4% | 25% | 50.9% | 25.5% | 15.6% | 10.2%
12 | CN1CCN(Cc2ccc(NC(=O)c3cncc(C#Cc4cnc5cccnn45)c3)cc2C(F)(F)F)CC1 | 3.43% (active) | 2.91% (active) | -46.5% (active) | -14.4% (active) | -56.3% (active) | -27.9% (active) | 28.6% | -47.9% (active) | 3.46% (active) | -33.5% (active) | 5.63% (active) | 1.67% (active) | -68.8% (active) | 9.4% (active) | 5.83% (active) | 5.62% (active) | 1.22% (active) | 10% | -16.2% (active)
13 | COC(=O)CNS(=O)(=O)c1ccc2c(c1)Cc1cc(S(=O)(=O)NCC(=O)OC)ccc1-2 | 113% | 100% | 100% | 105% | 108% | 102% | 100% | 97.2% | 97.6% | 103% | 102% | 112% | 91.6% | 100% | 100% | 92.9% | 98.2% | 93.3% | 97%
14 | Nc1ccc(N(O)/C=C2\C=CC=CC2=O)cc1N | 121% | 93.5% | 101% | 85.9% | 98.2% | 107% | 112% | 101% | 98.7% | 101% | 87% | 172% | 104% | 102% | 94.1% | 69.6% | 76.3% | 66.1% | 48.8%
15 | Clc1cn2cc(-c3ccc(Cl)c(Cl)c3Cl)nc2s1 | 117% | 92.6% | 101% | 98.5% | 99.8% | 103% | -71.5% (active) | 105% | 112% | 95.3% | 93.9% | 112% | 91.4% | 99.8% | 102% | 99.9% | 100% | 96.3% | 99.3%
16 | COC(=O)/C=C/c1cc(OC(C)=O)c2c(c1)[C@@H](C(=O)OC)[C@H](c1ccc(OC(C)=O)c(OC(C)=O)c1)O2 | -9.78% (active) | 8.05% (active) | 48.7% | 14.1% | 37.1% | 24.2% | 23.9% | -23.9% (active) | 48.3% | 2.76% (active) | 8.71% (active) | 11.8% | -3.49% (active) | 34.6% | 18.1% | 14.3% | -42.4% (active) | 33.6% | 7.76% (active)
